# Laboratory results from publication PMC7862700, “An all-to-all approach to the identification of sequence-specific readers for epigenetic DNA modifications on cytosine”.
# What was measured:
# Experiment in all cases: DAPPL (digital affinity profiling via proximity ligation, sequencing); 10 mM Tris-HCl pH 7.5, 50 mM NaCl, 1 mM DTT, 4% glycerol, room temperature, 30 min; GST-TFs on glutathione beads, 16-mer random dsDNA library, 0.1% formaldehyde crosslink after washing; high values mean tight binding
# FLI1 = biological target: T1, FLI1 (Homo sapiens, UniProt Q01543 1-452); details: protein: recombinant; tags: N-terminal GST; dsDNA, one strand shown
# T1 sequence: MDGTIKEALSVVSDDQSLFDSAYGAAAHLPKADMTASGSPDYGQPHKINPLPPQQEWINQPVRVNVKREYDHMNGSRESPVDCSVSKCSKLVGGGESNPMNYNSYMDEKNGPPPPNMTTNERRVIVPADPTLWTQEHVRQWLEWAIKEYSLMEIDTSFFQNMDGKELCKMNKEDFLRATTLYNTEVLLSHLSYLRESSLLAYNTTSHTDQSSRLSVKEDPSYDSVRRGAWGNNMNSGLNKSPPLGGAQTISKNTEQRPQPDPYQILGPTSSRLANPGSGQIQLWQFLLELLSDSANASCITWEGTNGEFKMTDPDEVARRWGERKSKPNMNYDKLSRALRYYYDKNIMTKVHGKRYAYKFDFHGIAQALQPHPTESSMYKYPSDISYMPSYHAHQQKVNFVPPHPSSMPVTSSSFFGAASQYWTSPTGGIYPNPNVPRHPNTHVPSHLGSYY
# In short: (§1)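 Binding signal is defined as a hexamer's read frequency for one factor over its frequency for the tag-only sample. To obtain reads, GST-fused human transcription factors were expressed in yeast, captured on glutathione beads, barcoded with DNA and pooled with that sample. Pools met 200 nmole of a 16-mer random double-stranded DNA library in Tris/NaCl/DTT/glycerol buffer for 30 min at room temperature before washing, 0.1% formaldehyde crosslinking, proximity ligation (BsaI/T4 ligase, 1 h, 37 °C), PCR and Illumina NextSeq500 sequencing.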
# ELK1 = biological target: T2, ELK1 (Homo sapiens, UniProt P19419 1-428); details: protein: recombinant; tags: N-terminal GST; dsDNA, one strand shown
# T2 sequence: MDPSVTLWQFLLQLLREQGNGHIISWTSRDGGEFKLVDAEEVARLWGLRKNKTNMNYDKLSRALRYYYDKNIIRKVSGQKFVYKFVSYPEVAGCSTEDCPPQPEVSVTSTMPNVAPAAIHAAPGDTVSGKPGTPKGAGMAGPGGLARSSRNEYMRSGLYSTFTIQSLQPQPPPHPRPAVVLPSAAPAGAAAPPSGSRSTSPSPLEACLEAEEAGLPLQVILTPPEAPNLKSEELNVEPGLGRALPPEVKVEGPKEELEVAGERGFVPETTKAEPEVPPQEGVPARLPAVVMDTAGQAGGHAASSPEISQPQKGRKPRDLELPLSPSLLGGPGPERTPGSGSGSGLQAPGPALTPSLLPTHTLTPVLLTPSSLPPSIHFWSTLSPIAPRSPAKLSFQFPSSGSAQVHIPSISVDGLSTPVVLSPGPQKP
# In short: as §1
# GABPA = biological target: T3, GABPA (Homo sapiens, UniProt Q06546 1-454); details: protein: recombinant; tags: N-terminal GST; dsDNA, one strand shown
# T3 sequence: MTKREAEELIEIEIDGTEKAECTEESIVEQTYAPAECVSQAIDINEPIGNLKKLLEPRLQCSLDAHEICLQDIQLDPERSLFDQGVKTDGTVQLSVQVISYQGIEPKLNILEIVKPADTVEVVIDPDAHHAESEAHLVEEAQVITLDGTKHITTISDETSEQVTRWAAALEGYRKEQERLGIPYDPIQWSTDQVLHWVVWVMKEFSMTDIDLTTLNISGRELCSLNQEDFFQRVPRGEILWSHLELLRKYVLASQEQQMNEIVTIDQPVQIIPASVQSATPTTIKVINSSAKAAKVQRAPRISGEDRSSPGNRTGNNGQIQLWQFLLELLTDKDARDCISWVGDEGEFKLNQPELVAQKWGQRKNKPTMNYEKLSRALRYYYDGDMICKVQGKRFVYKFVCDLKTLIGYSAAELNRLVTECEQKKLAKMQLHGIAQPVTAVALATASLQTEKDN
# In short: as §1
# ERG = biological target: T4, ERG (Homo sapiens, UniProt P11308 1-479); details: protein: recombinant; tags: N-terminal GST; dsDNA, one strand shown
# T4 sequence: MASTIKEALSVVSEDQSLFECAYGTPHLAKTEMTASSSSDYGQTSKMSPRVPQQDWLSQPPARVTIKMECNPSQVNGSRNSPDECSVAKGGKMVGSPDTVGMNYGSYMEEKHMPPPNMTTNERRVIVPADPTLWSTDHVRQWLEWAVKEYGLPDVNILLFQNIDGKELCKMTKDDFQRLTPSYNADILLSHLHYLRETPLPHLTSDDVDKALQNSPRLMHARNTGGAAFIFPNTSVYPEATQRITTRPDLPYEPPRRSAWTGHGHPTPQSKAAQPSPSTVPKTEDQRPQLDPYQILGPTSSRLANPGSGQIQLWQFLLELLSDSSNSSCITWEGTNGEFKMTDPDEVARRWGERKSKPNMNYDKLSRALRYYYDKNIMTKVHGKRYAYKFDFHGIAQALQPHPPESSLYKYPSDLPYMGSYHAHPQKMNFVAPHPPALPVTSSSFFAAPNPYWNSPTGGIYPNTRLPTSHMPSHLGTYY
# In short: as §1
# ELF1 = ELF1 (Homo sapiens, UniProt P32519 1-619); details: protein: recombinant; tags: N-terminal GST; dsDNA, one strand shown
# In short: as §1
# EHF = biological target: T5, EHF (Homo sapiens, UniProt Q9NZC4 1-300); details: protein: recombinant; tags: N-terminal GST; dsDNA, one strand shown
# T5 sequence: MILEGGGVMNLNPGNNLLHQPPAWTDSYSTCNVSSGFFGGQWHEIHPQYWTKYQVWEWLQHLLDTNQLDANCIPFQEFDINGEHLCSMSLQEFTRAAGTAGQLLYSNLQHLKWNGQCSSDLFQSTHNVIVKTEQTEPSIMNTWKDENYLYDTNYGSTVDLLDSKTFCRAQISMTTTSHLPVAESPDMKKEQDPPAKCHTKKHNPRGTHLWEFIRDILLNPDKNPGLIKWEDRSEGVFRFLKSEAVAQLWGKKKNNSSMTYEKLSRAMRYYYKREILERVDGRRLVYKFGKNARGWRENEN
# In short: as §1
# SPI1 = SPI1 (Homo sapiens, UniProt P17947 1-270); details: protein: recombinant; tags: N-terminal GST; dsDNA, one strand shown
# In short: as §1
# SPIB = SPIB (Homo sapiens, UniProt Q01892 1-262); details: protein: recombinant; tags: N-terminal GST; dsDNA, one strand shown
# In short: as §1
# ELK3 = biological target: T6, ELK3 (Homo sapiens, UniProt P41970 1-407); details: protein: recombinant; tags: N-terminal GST; dsDNA, one strand shown
# T6 sequence: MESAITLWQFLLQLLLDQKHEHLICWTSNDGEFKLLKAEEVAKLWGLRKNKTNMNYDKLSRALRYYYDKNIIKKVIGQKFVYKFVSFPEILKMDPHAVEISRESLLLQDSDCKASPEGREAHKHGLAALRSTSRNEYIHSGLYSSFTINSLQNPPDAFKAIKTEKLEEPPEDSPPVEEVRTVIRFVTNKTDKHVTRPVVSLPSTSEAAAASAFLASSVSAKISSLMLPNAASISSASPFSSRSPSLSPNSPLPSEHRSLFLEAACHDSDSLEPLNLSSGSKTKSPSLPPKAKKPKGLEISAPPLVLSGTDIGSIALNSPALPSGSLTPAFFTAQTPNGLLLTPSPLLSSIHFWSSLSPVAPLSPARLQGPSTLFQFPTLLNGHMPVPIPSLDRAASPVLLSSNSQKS
# In short: as §1
# FEV = biological target: T7, FEV (Homo sapiens, UniProt Q99581 1-238); details: protein: recombinant; tags: N-terminal GST; dsDNA, one strand shown
# T7 sequence: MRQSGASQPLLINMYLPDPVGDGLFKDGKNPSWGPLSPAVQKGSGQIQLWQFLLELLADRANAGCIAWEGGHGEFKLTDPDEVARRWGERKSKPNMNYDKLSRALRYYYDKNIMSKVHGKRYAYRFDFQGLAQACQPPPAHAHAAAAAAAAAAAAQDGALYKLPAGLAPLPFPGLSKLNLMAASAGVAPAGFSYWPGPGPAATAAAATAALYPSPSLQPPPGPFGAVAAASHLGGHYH
# In short: as §1
# ETV5 = ETV5 (Homo sapiens, UniProt P41161 1-510); details: protein: recombinant; tags: N-terminal GST; dsDNA, one strand shown
# In short: as §1
# HSF1 = HSF1 (Homo sapiens, UniProt Q00613 1-529); details: protein: recombinant; tags: N-terminal GST; chain copies: 3; dsDNA, one strand shown
# In short: as §1
# SPIC = biological target: T8, SPIC (Homo sapiens, UniProt Q8N5J4 1-248); details: protein: recombinant; tags: N-terminal GST; dsDNA, one strand shown
# T8 sequence: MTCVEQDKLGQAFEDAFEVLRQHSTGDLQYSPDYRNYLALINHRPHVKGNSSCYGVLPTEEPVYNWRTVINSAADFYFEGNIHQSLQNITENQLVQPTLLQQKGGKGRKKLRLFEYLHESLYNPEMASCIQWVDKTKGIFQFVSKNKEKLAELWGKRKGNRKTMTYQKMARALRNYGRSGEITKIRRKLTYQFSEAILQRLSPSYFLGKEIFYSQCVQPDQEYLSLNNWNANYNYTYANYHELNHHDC
# In short: as §1
# ELF4 = ELF4 (Homo sapiens, UniProt Q99607 1-663); details: protein: recombinant; tags: N-terminal GST; dsDNA, one strand shown
# In short: as §1
# ELK4 = biological target: T9, ELK4 (Homo sapiens, UniProt P28324-2 1-405); details: protein: recombinant; tags: N-terminal GST; dsDNA, one strand shown
# T9 sequence: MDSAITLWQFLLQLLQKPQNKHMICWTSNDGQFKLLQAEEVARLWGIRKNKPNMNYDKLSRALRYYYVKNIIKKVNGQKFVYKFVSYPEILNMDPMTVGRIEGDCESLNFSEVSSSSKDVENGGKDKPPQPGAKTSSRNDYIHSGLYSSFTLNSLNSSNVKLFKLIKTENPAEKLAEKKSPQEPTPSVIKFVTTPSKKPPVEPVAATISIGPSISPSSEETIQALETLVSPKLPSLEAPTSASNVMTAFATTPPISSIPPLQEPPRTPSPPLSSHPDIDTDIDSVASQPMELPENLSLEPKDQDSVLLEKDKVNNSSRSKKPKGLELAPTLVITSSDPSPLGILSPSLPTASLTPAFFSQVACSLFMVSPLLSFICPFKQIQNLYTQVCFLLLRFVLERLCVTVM
# In short: as §1
# ETV2 = biological target: T10, ETV2 (Homo sapiens, UniProt O00321 1-342); details: protein: recombinant; tags: N-terminal GST; dsDNA, one strand shown
# T10 sequence: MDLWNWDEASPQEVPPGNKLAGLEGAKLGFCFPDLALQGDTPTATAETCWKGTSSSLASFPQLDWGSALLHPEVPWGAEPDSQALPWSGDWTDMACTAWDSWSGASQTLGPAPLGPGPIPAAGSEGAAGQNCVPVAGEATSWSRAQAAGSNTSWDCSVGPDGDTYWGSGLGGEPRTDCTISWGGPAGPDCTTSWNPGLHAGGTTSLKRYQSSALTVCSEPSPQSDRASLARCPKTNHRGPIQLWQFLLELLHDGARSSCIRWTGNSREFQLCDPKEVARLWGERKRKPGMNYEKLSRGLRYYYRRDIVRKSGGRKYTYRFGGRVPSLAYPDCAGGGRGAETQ
# In short: as §1
# ELF3 = biological target: T11, ELF3 (Homo sapiens, UniProt P78545 1-371); details: protein: recombinant; tags: N-terminal GST; dsDNA, one strand shown
# T11 sequence: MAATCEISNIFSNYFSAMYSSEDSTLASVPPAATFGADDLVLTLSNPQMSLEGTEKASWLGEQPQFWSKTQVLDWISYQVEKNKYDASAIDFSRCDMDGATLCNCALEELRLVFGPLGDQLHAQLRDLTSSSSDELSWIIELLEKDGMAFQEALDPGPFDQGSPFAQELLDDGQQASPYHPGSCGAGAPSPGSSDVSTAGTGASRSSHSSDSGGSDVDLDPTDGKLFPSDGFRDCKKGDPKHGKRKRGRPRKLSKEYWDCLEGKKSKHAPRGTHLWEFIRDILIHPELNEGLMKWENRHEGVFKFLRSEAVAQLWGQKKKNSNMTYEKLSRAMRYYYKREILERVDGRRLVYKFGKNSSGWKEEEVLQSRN
# In short: as §1
# CRX = CRX (Homo sapiens, UniProt O43186 1-299); details: protein: recombinant; tags: N-terminal GST; dsDNA, one strand shown
# In short: as §1
# ETV1 = ETV1 (Homo sapiens, UniProt P50549 1-477); details: protein: recombinant; tags: N-terminal GST; dsDNA, one strand shown
# In short: as §1
# Sequence of ELF4 (Q99607 whole entry): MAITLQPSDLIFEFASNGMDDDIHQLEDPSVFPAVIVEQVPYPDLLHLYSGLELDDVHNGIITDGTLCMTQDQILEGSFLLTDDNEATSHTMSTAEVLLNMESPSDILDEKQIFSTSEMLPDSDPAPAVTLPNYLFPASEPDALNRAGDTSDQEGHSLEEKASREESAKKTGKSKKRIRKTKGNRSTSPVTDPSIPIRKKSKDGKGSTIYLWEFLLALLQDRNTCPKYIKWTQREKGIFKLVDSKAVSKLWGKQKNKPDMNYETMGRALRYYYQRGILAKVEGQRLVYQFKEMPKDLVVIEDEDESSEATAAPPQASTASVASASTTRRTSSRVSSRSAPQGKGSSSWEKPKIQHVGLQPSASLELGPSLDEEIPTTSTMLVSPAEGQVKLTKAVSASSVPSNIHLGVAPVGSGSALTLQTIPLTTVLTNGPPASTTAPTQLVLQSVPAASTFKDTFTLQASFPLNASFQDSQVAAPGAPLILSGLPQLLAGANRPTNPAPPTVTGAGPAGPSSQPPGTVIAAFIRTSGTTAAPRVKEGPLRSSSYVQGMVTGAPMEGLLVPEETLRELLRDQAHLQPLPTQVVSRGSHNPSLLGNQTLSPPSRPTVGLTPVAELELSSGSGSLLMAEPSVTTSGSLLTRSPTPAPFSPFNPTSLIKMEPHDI
# Sequence of ETV1 (P50549 whole entry): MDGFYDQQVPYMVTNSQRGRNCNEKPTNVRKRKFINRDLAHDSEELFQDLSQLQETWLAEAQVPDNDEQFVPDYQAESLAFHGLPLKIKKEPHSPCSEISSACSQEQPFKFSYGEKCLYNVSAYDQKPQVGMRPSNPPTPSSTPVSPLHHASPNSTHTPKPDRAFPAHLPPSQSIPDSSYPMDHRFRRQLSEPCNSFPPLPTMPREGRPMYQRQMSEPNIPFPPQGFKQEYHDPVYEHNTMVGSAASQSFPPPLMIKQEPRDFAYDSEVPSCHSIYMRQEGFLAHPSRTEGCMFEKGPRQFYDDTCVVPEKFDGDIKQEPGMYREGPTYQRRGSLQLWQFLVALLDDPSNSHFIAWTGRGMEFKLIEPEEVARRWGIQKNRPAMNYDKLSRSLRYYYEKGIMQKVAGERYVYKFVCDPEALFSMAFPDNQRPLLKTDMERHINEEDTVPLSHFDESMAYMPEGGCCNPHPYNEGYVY
# Sequence of HSF1 (Q00613 whole entry): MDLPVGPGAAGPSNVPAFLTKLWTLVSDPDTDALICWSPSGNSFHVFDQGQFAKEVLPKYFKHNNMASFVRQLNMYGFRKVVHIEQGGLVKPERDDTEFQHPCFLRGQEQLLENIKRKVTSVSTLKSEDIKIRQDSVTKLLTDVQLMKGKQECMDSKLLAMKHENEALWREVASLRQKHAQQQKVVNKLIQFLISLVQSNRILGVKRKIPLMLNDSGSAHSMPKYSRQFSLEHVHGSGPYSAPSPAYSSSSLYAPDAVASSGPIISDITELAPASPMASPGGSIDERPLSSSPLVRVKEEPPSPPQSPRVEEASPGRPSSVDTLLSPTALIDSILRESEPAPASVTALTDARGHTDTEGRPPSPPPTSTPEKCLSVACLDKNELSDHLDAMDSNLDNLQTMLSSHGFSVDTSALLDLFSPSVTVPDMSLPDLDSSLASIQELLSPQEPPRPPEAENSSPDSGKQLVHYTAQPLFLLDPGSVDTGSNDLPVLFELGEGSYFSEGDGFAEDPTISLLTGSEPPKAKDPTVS
# Sequence of ELF1 (P32519 whole entry): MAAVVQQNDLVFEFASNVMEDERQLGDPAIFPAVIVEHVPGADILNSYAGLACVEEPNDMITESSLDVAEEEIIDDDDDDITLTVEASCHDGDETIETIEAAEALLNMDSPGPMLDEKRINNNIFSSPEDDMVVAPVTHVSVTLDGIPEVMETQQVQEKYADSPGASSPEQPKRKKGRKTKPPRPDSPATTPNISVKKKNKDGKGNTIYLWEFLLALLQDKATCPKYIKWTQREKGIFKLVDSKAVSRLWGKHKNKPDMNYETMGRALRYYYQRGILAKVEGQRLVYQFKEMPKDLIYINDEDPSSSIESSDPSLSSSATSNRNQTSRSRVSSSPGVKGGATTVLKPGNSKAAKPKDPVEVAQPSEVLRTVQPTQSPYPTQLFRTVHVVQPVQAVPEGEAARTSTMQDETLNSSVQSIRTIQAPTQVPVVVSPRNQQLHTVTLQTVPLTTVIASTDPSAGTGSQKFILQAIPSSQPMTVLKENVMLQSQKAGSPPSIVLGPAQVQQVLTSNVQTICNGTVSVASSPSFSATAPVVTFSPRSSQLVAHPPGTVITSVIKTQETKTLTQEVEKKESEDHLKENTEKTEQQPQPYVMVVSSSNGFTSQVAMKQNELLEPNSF
# Sequence of CRX (O43186 whole entry): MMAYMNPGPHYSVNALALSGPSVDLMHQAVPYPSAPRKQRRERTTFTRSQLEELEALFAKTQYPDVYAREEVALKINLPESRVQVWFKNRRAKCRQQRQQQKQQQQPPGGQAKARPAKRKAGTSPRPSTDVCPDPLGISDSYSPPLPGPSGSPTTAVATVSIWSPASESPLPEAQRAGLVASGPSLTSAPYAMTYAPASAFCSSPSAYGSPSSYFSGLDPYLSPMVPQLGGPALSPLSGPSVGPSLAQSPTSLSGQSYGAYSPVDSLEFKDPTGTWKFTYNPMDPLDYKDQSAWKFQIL
# Sequence of SPIB (Q01892 whole entry): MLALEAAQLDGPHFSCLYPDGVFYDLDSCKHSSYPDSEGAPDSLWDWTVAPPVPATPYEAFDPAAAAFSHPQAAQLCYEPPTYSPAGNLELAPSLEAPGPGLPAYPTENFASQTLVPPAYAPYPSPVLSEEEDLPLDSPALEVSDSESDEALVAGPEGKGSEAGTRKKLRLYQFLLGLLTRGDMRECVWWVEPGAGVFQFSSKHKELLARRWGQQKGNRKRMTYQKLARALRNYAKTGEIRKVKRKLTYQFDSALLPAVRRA
# Sequence of ETV5 (P41161 whole entry): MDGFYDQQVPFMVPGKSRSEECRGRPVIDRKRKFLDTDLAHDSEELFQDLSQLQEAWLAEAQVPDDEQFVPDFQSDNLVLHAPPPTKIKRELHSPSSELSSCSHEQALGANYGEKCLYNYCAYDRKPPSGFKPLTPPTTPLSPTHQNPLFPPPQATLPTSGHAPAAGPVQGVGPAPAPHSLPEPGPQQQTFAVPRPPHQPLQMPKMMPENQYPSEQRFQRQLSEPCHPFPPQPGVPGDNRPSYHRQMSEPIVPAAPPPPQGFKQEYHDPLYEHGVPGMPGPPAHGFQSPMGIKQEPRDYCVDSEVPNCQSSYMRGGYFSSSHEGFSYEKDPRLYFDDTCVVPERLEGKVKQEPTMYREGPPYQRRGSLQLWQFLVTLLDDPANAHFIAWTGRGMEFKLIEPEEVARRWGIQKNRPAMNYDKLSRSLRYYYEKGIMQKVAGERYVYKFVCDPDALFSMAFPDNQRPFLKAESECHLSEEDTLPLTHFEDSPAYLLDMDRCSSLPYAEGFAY
sequence,measurement,setting,value
CTTAAT,binding signal,FLI1,"1.37 fold enrichment (6-mer frequency, TF over GST control)"
same,binding signal,ELK1,"1.2 fold enrichment (6-mer frequency, TF over GST control)"
same,binding signal,GABPA,"1.34 fold enrichment (6-mer frequency, TF over GST control)"
same,binding signal,ERG,"1.13 fold enrichment (6-mer frequency, TF over GST control)"
same,binding signal,ELF1,"1.26 fold enrichment (6-mer frequency, TF over GST control)"
same,binding signal,EHF,"1.24 fold enrichment (6-mer frequency, TF over GST control)"
same,binding signal,SPI1,"1.31 fold enrichment (6-mer frequency, TF over GST control)"
same,binding signal,SPIB,"1.3 fold enrichment (6-mer frequency, TF over GST control)"
same,binding signal,ELK3,"1.47 fold enrichment (6-mer frequency, TF over GST control)"
same,binding signal,FEV,"1.23 fold enrichment (6-mer frequency, TF over GST control)"
same,binding signal,ETV5,"1.27 fold enrichment (6-mer frequency, TF over GST control)"
same,binding signal,HSF1,"2.31 fold enrichment (6-mer frequency, TF over GST control)"
same,binding signal,SPIC,"1.32 fold enrichment (6-mer frequency, TF over GST control)"
same,binding signal,ELF4,"1.33 fold enrichment (6-mer frequency, TF over GST control)"
same,binding signal,ELK4,"1.22 fold enrichment (6-mer frequency, TF over GST control)"
same,binding signal,ETV2,"1.25 fold enrichment (6-mer frequency, TF over GST control)"
same,binding signal,ELF3,"1.35 fold enrichment (6-mer frequency, TF over GST control)"
same,binding signal,CRX,"3.69 fold enrichment (6-mer frequency, TF over GST control)"
same,binding signal,ETV1,"1.29 fold enrichment (6-mer frequency, TF over GST control)"
